For assay [1], the system named is Proto-oncogene tyrosine-protein kinase receptor Ret (Homo sapiens), P07949 [Y791F]. Particulars: at 1 µM.
In assay [2] the target is Macrophage-stimulating protein receptor (Homo sapiens) (UniProt Q04912). Particulars: at 0.1 µM.
Assay [3] shares this target. Particulars: at 1 µM.
The target of assay [4] is Proto-oncogene tyrosine-protein kinase ROS (Homo sapiens) (UniProt P08922). Particulars: at 0.1 µM.
Assay [5] has the same target. Particulars: at 1 µM.
Assay [6] has as its target Proto-oncogene tyrosine-protein kinase Src (Homo sapiens) (UniProt P12931). Particulars: at 0.1 µM.
The target is the same in assay [7]. Particulars: at 1 µM.
Assay [8] concerns the target Tyrosine-protein kinase Srms (Homo sapiens) (UniProt Q9H3Y6). Particulars: at 0.1 µM.
The target is the same in assay [9]. Particulars: at 1 µM.
Assay [10] concerns the target Tyrosine-protein kinase SYK (Homo sapiens) (UniProt P43405). Particulars: at 0.1 µM.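 Also: reported percentages are mean inhibition values for SYK.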

Molecules are shown by their SMILES.

Sequence of Proto-oncogene tyrosine-protein kinase Src (Homo sapiens) (P12931 2-536 limits assumed): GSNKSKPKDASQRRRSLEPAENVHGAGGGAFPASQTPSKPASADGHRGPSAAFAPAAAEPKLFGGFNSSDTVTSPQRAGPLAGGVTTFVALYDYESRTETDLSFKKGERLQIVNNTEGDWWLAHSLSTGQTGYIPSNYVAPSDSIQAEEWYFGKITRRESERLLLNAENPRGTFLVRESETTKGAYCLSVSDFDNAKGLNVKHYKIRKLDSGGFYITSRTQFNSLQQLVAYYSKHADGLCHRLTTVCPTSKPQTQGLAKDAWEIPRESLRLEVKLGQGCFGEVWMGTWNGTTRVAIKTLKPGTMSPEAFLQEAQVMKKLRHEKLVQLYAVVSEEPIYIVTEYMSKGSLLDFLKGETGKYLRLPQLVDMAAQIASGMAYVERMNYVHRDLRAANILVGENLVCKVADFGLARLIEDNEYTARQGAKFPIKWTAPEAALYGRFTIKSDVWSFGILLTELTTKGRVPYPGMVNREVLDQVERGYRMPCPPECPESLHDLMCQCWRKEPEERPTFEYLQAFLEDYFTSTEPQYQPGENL
Sequence of Proto-oncogene tyrosine-protein kinase receptor Ret (Homo sapiens), P07949 [Y791F] (P07949 whole entry Y791F): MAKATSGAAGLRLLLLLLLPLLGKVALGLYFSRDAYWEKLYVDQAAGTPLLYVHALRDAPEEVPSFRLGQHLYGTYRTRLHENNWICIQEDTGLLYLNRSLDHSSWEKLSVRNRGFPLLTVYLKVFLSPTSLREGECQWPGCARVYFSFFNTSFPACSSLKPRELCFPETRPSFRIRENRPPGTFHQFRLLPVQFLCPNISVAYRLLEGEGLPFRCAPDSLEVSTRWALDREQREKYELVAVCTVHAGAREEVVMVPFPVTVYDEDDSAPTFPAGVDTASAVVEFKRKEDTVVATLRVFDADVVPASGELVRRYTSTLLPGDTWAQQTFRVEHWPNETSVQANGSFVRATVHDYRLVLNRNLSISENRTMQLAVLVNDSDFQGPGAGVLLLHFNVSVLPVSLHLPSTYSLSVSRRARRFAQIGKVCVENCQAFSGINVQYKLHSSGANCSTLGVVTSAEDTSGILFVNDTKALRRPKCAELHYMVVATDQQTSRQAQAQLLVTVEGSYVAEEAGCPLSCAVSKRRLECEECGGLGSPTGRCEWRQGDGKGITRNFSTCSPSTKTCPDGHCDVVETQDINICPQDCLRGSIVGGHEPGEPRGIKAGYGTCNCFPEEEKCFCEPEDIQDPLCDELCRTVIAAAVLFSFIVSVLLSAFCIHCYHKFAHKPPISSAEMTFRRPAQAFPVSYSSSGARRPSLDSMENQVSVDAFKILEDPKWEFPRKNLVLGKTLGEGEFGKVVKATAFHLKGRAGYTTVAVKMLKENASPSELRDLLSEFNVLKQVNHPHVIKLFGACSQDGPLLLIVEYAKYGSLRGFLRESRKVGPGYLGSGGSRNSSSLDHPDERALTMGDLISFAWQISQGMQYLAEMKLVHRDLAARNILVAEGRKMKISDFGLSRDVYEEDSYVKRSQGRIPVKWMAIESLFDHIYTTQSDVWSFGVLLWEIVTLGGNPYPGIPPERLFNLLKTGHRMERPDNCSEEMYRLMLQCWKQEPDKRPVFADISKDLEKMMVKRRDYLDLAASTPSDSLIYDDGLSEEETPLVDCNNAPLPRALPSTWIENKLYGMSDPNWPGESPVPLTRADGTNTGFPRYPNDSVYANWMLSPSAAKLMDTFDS
Sequence of Proto-oncogene tyrosine-protein kinase ROS (Homo sapiens) (P08922 whole entry): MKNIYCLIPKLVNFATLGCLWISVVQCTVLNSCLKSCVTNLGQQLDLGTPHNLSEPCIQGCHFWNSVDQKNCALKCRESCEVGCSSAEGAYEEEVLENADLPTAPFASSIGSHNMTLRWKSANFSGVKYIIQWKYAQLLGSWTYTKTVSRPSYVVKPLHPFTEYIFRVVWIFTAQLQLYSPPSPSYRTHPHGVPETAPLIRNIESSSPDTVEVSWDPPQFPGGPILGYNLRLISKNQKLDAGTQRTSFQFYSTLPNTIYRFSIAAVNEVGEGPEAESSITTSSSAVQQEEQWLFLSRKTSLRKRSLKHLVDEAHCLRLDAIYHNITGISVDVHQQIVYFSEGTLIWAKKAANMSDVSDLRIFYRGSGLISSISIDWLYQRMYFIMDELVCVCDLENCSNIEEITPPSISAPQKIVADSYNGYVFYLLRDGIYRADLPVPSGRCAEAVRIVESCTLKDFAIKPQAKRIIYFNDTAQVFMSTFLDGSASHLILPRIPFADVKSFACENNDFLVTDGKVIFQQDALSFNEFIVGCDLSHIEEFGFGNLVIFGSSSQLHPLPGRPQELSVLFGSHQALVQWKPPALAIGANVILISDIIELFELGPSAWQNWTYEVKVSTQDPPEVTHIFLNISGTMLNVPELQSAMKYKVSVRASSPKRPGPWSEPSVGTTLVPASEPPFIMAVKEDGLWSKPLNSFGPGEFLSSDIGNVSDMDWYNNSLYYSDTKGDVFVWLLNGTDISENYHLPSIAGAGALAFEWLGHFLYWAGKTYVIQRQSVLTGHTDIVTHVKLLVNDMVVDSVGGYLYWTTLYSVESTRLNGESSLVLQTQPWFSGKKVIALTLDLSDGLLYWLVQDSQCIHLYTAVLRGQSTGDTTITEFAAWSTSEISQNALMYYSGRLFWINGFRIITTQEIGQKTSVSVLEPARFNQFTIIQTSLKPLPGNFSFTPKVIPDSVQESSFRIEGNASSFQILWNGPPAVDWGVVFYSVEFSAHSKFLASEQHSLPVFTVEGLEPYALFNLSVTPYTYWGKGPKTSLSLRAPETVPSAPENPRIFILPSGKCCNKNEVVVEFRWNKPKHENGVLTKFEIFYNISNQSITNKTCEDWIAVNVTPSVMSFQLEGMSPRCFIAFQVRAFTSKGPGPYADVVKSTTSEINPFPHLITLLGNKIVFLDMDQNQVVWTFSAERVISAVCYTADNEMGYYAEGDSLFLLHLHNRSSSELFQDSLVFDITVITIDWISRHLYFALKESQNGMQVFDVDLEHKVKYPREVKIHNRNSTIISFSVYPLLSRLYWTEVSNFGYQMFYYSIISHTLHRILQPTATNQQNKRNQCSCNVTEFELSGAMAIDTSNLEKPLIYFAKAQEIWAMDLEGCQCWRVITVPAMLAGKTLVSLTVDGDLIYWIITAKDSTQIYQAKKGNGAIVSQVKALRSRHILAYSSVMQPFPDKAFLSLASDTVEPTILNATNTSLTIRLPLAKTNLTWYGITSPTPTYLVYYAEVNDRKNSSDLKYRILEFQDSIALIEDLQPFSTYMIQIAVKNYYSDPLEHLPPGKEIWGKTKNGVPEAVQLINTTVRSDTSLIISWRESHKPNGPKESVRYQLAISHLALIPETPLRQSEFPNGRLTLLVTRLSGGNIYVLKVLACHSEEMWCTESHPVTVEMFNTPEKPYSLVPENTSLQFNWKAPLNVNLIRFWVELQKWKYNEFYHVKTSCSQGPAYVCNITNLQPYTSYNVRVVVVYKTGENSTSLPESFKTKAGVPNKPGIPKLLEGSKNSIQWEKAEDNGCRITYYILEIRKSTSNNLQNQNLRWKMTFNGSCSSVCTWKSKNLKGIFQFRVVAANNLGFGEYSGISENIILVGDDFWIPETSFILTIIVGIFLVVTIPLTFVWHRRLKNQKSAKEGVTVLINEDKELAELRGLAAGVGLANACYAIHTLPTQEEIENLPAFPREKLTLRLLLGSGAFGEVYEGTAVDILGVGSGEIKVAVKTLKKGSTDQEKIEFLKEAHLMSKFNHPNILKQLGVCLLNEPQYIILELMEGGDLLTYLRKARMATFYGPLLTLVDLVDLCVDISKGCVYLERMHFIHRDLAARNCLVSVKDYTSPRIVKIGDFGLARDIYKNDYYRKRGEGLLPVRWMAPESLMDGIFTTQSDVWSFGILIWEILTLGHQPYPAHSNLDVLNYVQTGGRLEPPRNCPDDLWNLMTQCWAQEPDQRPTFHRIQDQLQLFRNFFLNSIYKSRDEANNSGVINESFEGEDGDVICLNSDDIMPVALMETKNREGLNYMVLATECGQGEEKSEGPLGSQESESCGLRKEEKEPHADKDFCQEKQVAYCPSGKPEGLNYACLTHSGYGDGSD
Sequence of Tyrosine-protein kinase Srms (Homo sapiens) (Q9H3Y6 whole entry): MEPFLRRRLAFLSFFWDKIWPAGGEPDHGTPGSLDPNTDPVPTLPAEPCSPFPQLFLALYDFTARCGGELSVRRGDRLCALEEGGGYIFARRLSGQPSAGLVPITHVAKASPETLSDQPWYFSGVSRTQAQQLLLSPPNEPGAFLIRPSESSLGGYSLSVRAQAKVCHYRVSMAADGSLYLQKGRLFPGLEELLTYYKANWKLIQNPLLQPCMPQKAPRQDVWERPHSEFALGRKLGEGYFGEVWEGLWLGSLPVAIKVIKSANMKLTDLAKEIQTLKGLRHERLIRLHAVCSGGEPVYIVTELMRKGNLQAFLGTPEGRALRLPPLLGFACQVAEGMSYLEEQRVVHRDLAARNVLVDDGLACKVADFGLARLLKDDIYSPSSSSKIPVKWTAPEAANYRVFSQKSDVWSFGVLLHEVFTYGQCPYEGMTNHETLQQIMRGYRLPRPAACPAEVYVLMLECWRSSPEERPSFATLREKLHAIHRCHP

By inhibition is commonly meant the relative decrease from the control value, in per cent. On to `CC1=C(C(=O)Nc2cc(Cl)c3[nH]ncc3c2)C(c2ccc(C(F)(F)F)cc2)CC(=O)N1` (stereo not given), for which the inhibition turned out to be 18.1% in assay [1]; 13.4% in assay [2]; 11.4% in [3]; 4.57% in assay [4]; 6.5% in assay [5]; 1.84% in [6]. Moreover, the inhibition in assay [7] was 30.8%; in assay [8] it was -1.35%; in [9] it was 3.11%; in assay [10], -2.63%.

Consider `c1ccc(COc2ccc(Nc3ncnc4ccc(-c5ccco5)cc34)cc2)cc1`, for which the inhibition in assay [1] is 1.21%; in [2], 4.01%; in [3] it was 7.76%; in [4], 2.59%; in [5], 3.28%; in [6] it was 0.54%. Besides, the inhibition is 1.64% in assay [7], 0.68% in assay [8], 0.99% in [9] and -0.45% in [10].

Consider `CN(C)CCOc1ccc(-c2nc(-c3ccncc3)c(-c3ccc4c(c3)CC/C4=N\O)[nH]2)cc1`, for which the inhibition is 20.2% in assay [1]; -1.14% in assay [2]; 7.41% in [3]; 3.61% in [4]; 5.38% in [5]; 0.25% in assay [6]. The inhibition in assay [7] is 11.9%; in assay [8], -1.81%; in [9], -0.6%; in [10], -2.98%.

As to `O=C(Nc1n[nH]c2cc(-c3ccc(F)cc3)ccc12)C1CC1`, the inhibition in [1] was determined as 2.03%; in assay [2], 3.73%; in assay [3] it was 1.45%; in [4], 4.52%; in [5], 6.57%; in assay [6], 0.9%. In addition, the inhibition is 6.35% in assay [7], -1.28% in [8], -0.73% in assay [9] and -3.9% in [10].

On to `COC(=O)c1sc(-n2cnc3cc(OC)c(OC)cc32)cc1OCc1ccccc1C(F)(F)F`, for which the inhibition was 52.3% in assay [1]; 0.58% in assay [2]; 1.46% in assay [3]; 6.32% in [4]; 12.3% in [5]; 1.51% in assay [6]. The inhibition in assay [7] was 24.7%; in assay [8] it was -2.13%; in [9] it was -3.45%; in [10], -5.15%.

For the compound `Fc1ccc(-c2nn3ccccc3c2-c2ccncc2)cc1`, the inhibition was 7.11% in assay [1]; 3.62% in [2]; 3.94% in [3]; 1.35% in assay [4]; 3.41% in assay [5]; -0.8% in [6]. In addition, the inhibition was 5% in [7], -1.74% in assay [8], 0.28% in [9] and 2.26% in [10].

As to `CCCN1CCC(c2ccc(Nc3nc(Nc4cc(F)ccc4C(N)=O)c4cc[nH]c4n3)c(OC)c2)CC1`, the inhibition was 35.8% in [1]; 8.19% in assay [2]; 8.86% in assay [3]; 60.7% in [4]; 81.3% in assay [5]; -0.59% in assay [6]. In addition, the inhibition in assay [7] was 15.3%; in [8], 1.02%; in assay [9] it was 14.8%; in [10], -9.2%.

As for `CCCN(CCS(C)(=O)=O)Cc1ccc(-c2ccc3ncnc(Nc4ccc(OCc5cccc(F)c5)c(Cl)c4)c3c2)o1`, the inhibition in [1] stood at 2.22%; in assay [2] it was 2.96%; in assay [3], 4.1%; in assay [4], 2.72%; in assay [5], 6.67%; in [6] it was 3.8%. Also, the inhibition is 6.22% in assay [7], 1.1% in assay [8], 2.29% in assay [9] and -1.64% in assay [10].

Consider `CNC(=O)c1cccc(C#Cc2cncnc2Nc2ccc(OCc3cccc(F)c3)c(Cl)c2)c1`, for which the inhibition in assay [1] is 20.7%; in assay [2], 0.58%; in [3] it was 0.88%; in assay [4], -2.5%; in assay [5], 1.03%; in assay [6], -0.84%. For the same compound, the inhibition in [7] was 5.22%; in assay [8], 0.46%; in assay [9], 1.17%; in [10], -6.37%.

With `CCOc1ccc2c(-c3ccnc(Nc4cccc(C(F)(F)F)c4)n3)cnn2n1`, the inhibition was 12.4% in assay [1]; 4.92% in [2]; -3.11% in [3]; 2.05% in assay [4]; 15% in [5]; 4.83% in [6]. Further, the inhibition was 3.76% in assay [7], -3.13% in assay [8], -1.56% in [9] and -1.67% in assay [10].

As to `COc1cccc(-c2c[nH]c3c(N/N=C/c4ccncc4)ncnc23)c1`, the inhibition in assay [1] is 39.7%; in [2], 9.37%; in assay [3] it was 42.4%; in assay [4] it was 4.61%; in assay [5], 14.4%; in [6], 29.8%. In addition, the inhibition in [7] was 77.3%; in assay [8], 1.92%; in [9], 11.8%; in assay [10], -4.09%.

Take `CCn1c(-c2nonc2N)nc2c(C#CC(C)(C)O)ncc(OC3CCNCC3)c21`: the inhibition was 17.1% in assay [1]; -2.24% in assay [2]; 0.48% in assay [3]; 7.34% in [4]; 6.9% in assay [5]; 7.32% in assay [6]. The inhibition came out at 11.4% in assay [7], 0.02% in assay [8], 1.37% in assay [9] and 2.08% in [10].

Regarding `COc1ccc(CNC(=O)c2ccc(-c3cc(-c4nnc(C)o4)ccc3C)cc2)cc1`, the inhibition in assay [1] stood at 19.9%; in assay [2] it was 10.5%; in [3] it was 3.7%; in assay [4] it was 6.1%; in assay [5], 5.4%; in assay [6], 1.18%. Further, the inhibition in assay [7] turned out to be 2.9%; in [8], 3.8%; in assay [9], 8.13%; in [10], 2.81%.

Take `Fc1cccc(COc2ccc(Nc3ncnc4sc(-c5ccco5)cc34)cc2Cl)c1`: the inhibition was 6.83% in assay [1]; -0.84% in [2]; 3.24% in assay [3]; 1.53% in assay [4]; 8.29% in [5]; 7.3% in assay [6]. Further, the inhibition in [7] is 6.58%; in assay [8], -3.52%; in assay [9], -1.36%; in assay [10], -3.2%.

Take `COc1ccc(-c2oc3ncnc(N)c3c2-c2ccc(NC(=O)Nc3cc(C(F)(F)F)ccc3F)cc2)cc1`: the inhibition in assay [1] worked out at 94.7%; in [2], 4.83%; in assay [3], 21.8%; in assay [4], 32.7%; in assay [5], 81.2%; in [6], 43.1%. Also, the inhibition is 91.1% in assay [7], 1.78% in [8], 8.83% in assay [9] and -0.9% in assay [10].

For the compound `CCn1c(-c2nonc2N)nc2c(C#CC(C)(C)O)nc(OC[C@H](N)c3ccccc3)cc21`, the inhibition in [1] is 41.3%; in assay [2], 4.34%; in assay [3], -1.45%; in assay [4] it was 9.15%; in assay [5], 9.48%; in assay [6], 8.29%. Also, the inhibition in assay [7] was 13.7%; in assay [8], 2.09%; in assay [9], 1.99%; in assay [10], 2.17%.

Regarding `CN1CCC(n2cnc(-c3ccc(F)cc3)c2-c2ccnc(N)n2)CC1`, the inhibition was 27.5% in assay [1]; 5.16% in assay [2]; -2.05% in [3]; 2.9% in assay [4]; 15.1% in assay [5]; 1.96% in [6]. Further, the inhibition in assay [7] stood at 10.6%; in assay [8] it was 1.38%; in [9], 0.46%; in assay [10], 2.67%.

These data come from ChEMBL document CHEMBL1961873, “Compounds: GSK PKIS; Assays: Nanosyn kinase panel” (2012).
